# Data as given in PubChem BioAssay (Tox21).
# Records with an inconclusive call do not appear. Entries that show only a call come without a potency. Activity calls are given as the source filed them. Calls follow the shape of the dose curve; as a rule, active = well fitted cell-killing curve with a large enough effect in the repeat runs; inconclusive = weak or mixed curves, or effect the other way; inactive = no such curve, though single readings can be large or run the other way.
# Test: qHTS assay to identify small molecule antagonists of the glucocorticoid receptor (GR) signaling pathway - cell viability counter screen (AID 720693); also: nearly all actives have a fitted effect of over 55% in size
# Settings: GR-bla HeLa viability, CellTiter-Glo luminescence, 18 h, with 5 nM dexamethasone present; series mostly up to 58.5 µM
# Potency is read from the fitted curve at half-maximal effect.
row,SMILES,Potency
1,CCCCCCCCCCCCCCCC(=O)OC/C=C(C)/C=C/C=C(C)/C=C/C1=C(C)CCCC1(C)C,inactive
2,OCC1CC2CC1C1CCC(CO)C21 (stereo not drawn),inactive
3,CC(C(=O)O)c1ccc(-c2ccccc2)c(F)c1 (stereo not drawn),inactive
4,CC(O)C1CCCCC1 (stereo not drawn),inactive
5,C=C(C)C(=O)OC(C)C,inactive
6,CCOC(=O)CC(C)C,inactive
7,CC(Cc1cccc(C(F)(F)F)c1)NCCOC(=O)c1ccccc1 (stereo not drawn),inactive
8,COc1ccccc1OC(=O)Oc1ccccc1OC,inactive
9,CCCCCCCCCO,inactive
10,O=C(O)COC(=O)Cc1ccccc1Nc1c(Cl)cccc1Cl,inactive
11,Cc1ncsc1CCO,inactive
12,CC1(C)[C@H]2CC[C@]1(C)[C@H](O)C2,inactive
13,NCCCOCCOCCOCCCN,inactive
14,FC(F)(F)C(F)(F)C(F)(F)C(F)(F)C(F)(F)C(F)(F)CCI,inactive
15,Cc1ccc(C)o1,inactive
16,CCCCCC/C=C/C=O,inactive
17,O=C(c1ccccc1)c1ccc2n1CCC2C(=O)O (stereo not drawn),inactive
18,Nc1nc(N)c2nc(CNc3ccc(C(=O)N[C@@H](CCC(=O)O)C(=O)O)cc3)cnc2n1,inactive
19,O=C(O)C(c1ccc(Cl)cc1)c1ccc(Cl)cc1,inactive

row,SMILES,Potency
1,NC(=S)N/N=C/c1cccnc1,inactive
2,CC(C)CC=O,inactive
3,CC(=O)SCc1ccco1,inactive
4,CC(=O)OCCc1ccccc1,inactive
5,COc1cc(C(C)(C)C)c(O)c(C(C)(C)C)c1,inactive
6,CC(=O)O[C@H]1C[C@@H]2CC[C@@H]3[C@H](CC[C@@]4(C)[C@H]3C[C@H]([N+]3(C)CCCCC3)[C@@H]4OC(C)=O)[C@@]2(C)C[C@@H]1N1CCCCC1,inactive
7,CC(=O)/C(C)=C/C1C(C)=CCCC1(C)C (stereo not drawn),inactive
8,N#Cc1c(F)cccc1F,inactive
9,CN(C)CCCOc1nn(Cc2ccccc2)c2ccccc12,inactive
10,COc1ccc(OC)c(OC)c1,inactive
11,NC(N)=NN=C(/C=C/c1ccc([N+](=O)[O-])o1)/C=C/c1ccc([N+](=O)[O-])o1,5.35 µM (active)
12,Cl/C(=C\n1cncn1)c1ccc(Cl)cc1Cl,inactive
13,CN1CCC[C@@H]1c1cccnc1,inactive
14,Cc1c(Cn2ccnc2)c2ccccc2n1CCC(=O)O,inactive
15,Cc1ccc(C(=O)C(C)CN2CCCCC2)cc1 (stereo not drawn),inactive
16,C=Cc1c(C)c2cc3[nH]c(cc4nc(cc5nc(cc1[nH]2)C(C)=C5CCC(=O)O)C(CCC(=O)O)=C4C)c(C)c3C=C,inactive
17,CCCCCCCCC(CO)CCCCCC (stereo not drawn),inactive
18,Oc1ccc(Cc2ccccc2)cc1,inactive
19,CC(=O)CC(=O)c1ccccc1,inactive
